# Values joined by “and” are separate entries in the source; they are usually repeats but may differ in a detail not shown here. Equal values may be shown once. Screen size: about 260,000 compounds; about 2,200 (0.85%) were called active.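 How the source made its calls: active means compounds whose cAMP rise, as percent of the full-agonist control response, exceeds 60; inactive means the rest.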 Only a selection was taken, and actives are over-represented in it overall. More than one record can exist for a structure, and the calls need not agree.
# Biological target: Prostaglandin E2 receptor EP2 subtype (Homo sapiens) (UniProt P43116)
# Experiment: EP2 receptor modulators, cAMP readout, primary screen, cell-based, HTRF cAMP, PGE2 stimulation (AID 940);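 further: rat C6 glioma line stably carrying human EP2 under a CMV promoter; the protocol text gives 20 µM as final concentration; 100% = response of wells given 1 µM PGE2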
# Settings: EP2-expressing cells, cAMP HTRF FRET, PGE2 co-stimulation; at 25 µM; stronger effect = higher value
# Chain of Prostaglandin E2 receptor EP2 subtype (Homo sapiens) (P43116 whole entry, looked up): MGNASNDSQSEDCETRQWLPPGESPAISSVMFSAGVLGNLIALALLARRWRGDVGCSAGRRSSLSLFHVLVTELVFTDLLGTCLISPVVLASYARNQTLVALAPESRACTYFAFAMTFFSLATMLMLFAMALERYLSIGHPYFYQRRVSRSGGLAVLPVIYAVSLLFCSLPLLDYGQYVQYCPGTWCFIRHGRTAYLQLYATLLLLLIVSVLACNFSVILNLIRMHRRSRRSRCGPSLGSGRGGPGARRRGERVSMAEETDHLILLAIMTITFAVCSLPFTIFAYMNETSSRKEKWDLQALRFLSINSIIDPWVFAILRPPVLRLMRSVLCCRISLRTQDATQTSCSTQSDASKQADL
row,Structure (SMILES),induction
1,Cc1cccc2cc(CN(Cc3ccco3)C3(c4nnnn4C4CCCC4)CCCCC3)c(=O)[nH]c12,24.8% (inactive)
2,COc1ccccc1/C=C/CN1C2CCC1CC(O)(c1ccccc1F)C2 (stereo not given),-60.2% (inactive)
3,C[N+]1(C)CCOC(O)(c2ccc(-c3ccc(C4(O)C[N+](C)(C)CCO4)cc3)cc2)C1 (stereo not given),27.6% (inactive) and 76.2% (active)
4,C=CCc1cc(CN2C3CCC2CC(O)(c2nccn2C)C3)cc(OCC)c1O (stereo not given),-31.8% (inactive)
5,N#CC1=C(N)Oc2c(c(=O)oc3ccccc23)C1c1cc2c(cc1Cl)OCO2 (stereo not given),0.48% (inactive)
6,O=C(CN1C2CCC1CC(O)(c1ccccn1)C2)N1c2ccccc2Sc2ccccc21 (stereo not given),8.29% (inactive)
7,OC12CCCCC1CN(Cc1ccnc3ccccc13)CC2 (stereo not given),-29.6% (inactive)
8,O=C(CN1C2CCC1CC(O)(c1ccco1)C2)NCc1ccccc1 (stereo not given),-18.4% (inactive)
9,CC(c1ccccc1)(c1ccccc1)c1ccncc1,61.2% (active)
10,O=C1CCCN1C(=O)c1cc(Cl)cc(Cl)c1,-0.43% (inactive)

# Source: PubChem BioAssay AID940 (Emory University Molecular Libraries Screening Center, 2007)
